According to PubChem BioAssay (NCI):
This is part of a sample that, as a whole, favours compounds with a hit. Of some 83,000 tested, about 20% had one in any assay.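 Note: values are percent growth. 100 is the growth of untreated cells, values between 100 and 0 indicate rising inhibition; between -100 and 0 indicates cell death.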 A number with no mark means an inactive call. Activity calls are given as the source filed them. How the source made its calls: active means growth percent below 10; inactive means the rest.

Assays:
Assay in all cases: NCI-60 one-dose screen, 48 h (100 = growth as untreated, 0 = no growth, -100 = all killed)
Details in all cases: 10 µM unless noted
DU-145 prostate = test system: DU-145 prostate
K-562 leukemia = test system: K-562 leukemia
MALME-3M melanoma = test system: MALME-3M melanoma
MDA-MB-231 breast = test system: MDA-MB-231 breast
RXF 393 renal = test system: RXF 393 renal
SF-268 CNS = test system: SF-268 CNS
SF-295 CNS = test system: SF-295 CNS
SF-539 CNS = test system: SF-539 CNS
UACC-257 melanoma = test system: UACC-257 melanoma
M14 melanoma = test system: M14 melanoma
HCT-15 colon = test system: HCT-15 colon
HT29 colon = test system: HT29 colon
SNB-75 CNS = test system: SNB-75 CNS
U251 CNS = test system: U251 CNS
PC-3 prostate = test system: PC-3 prostate
SK-MEL-5 melanoma = test system: SK-MEL-5 melanoma
UACC-62 melanoma = test system: UACC-62 melanoma
LOX IMVI melanoma = test system: LOX IMVI melanoma
SK-MEL-28 melanoma = test system: SK-MEL-28 melanoma

SMILES | growth (DU-145 prostate) | growth (K-562 leukemia) | growth (MALME-3M melanoma) | growth (MDA-MB-231 breast) | growth (RXF 393 renal) | growth (SF-268 CNS) | growth (SF-295 CNS) [%] | growth (SF-539 CNS) | growth (UACC-257 melanoma) [%] | growth (M14 melanoma) [%] | growth (HCT-15 colon) | growth (HT29 colon) | growth (SNB-75 CNS) | growth (U251 CNS) | growth (PC-3 prostate) | growth (SK-MEL-5 melanoma) | growth (UACC-62 melanoma) | growth (LOX IMVI melanoma) | growth (SK-MEL-28 melanoma) [%]
Cc1[nH]c(C(=O)Nc2ccc(C(N)=O)cc2OC(C)C)c(Cl)c1Cl | 101% | 79.9% | 101% | 91.4% | 133% | 97.5% | 104 | 92.8% | 106 | 108 | 96.1% | 111% | 93.3% | 98.2% | 99.3% | 99.3% | 106% | 96.1% | 106
O=C(Nc1ncc(Cc2cc(C(F)(F)F)ccc2Cl)s1)C(=S)N1CCOCC1 | 100% | 82.2% | 92.7% | 87.4% | 92.6% | 88.7% | 88.8 | 101% | 95 | 86.7 | 78.6% | 95.1% | 86.7% | 90.3% | 81.3% |  | 72.6% | 90.5% | 114
O=C(/C=C/c1ccco1)c1ccc(Nc2ccnc3cc(Cl)ccc23)cc1 | 90.8% | 51.2% | 110% | 70.2% | -28.3% (active) | 105% | 72.5 | 92.1% | 97.8 | 83.3 | 59.7% | 23.4% | 105% | 56.5% | 80.5% | 68.8% | 108% | 76.6% | 103
O=C1CC2C=CCN2C=C1NC(=O)c1ccccc1 (stereo unspecified) | 103% | 92.7% | 93.9% | 112% | 105% | 98.7% | 98 | 107% | 99.8 | 98.8 | 100% | 97.9% | 96.8% | 97.2% | 99.7% | 100% | 109% | 99.3% | 103
CC(=O)c1ccc(Nc2nccc(-c3ccc(Cl)cc3)n2)cc1 | 102% | 83.9% | 101% | 101% | 103% | 93% | 101 | 92.3% | 106 | 101 | 82.3% | 86.2% | 105% | 78.4% | 89.6% | 102% | 86.5% | 90.7% | 113
CCOC(=O)c1c2c(n3ccc(NC(=O)CCN4CCCC4)cc13)C(=O)c1ncccc1C2=O | -89.3% (active) | -40.3% (active) | 66.3% | -71.2% (active) | 47.5% | -67.8% (active) | 32.2 | -75.8% (active) | 105 | 63.7 | -78.1% (active) | -52.8% (active) | -97.5% (active) | -88.5% (active) | -11.7% (active) | 68.6% | -12.4% (active) | -73% (active) | 96.4
COC1CC(O)C2=C(CC3C(/C(C)=C\CC=C(C)C)CCC3(C)O2)C1=O (stereo unspecified) | 101% | 96.7% | 102% | 115% | 110% | 91.1% | 107 | 109% | 95.2 | 106 | 110% | 99.4% | 107% | 99% | 93.6% | 99.2% | 94.9% | 106% | 119
CNC1=C(Br)C(=O)c2c(C(=O)OC)c(C)nc(C)c2C1=O | 57.9% | 64.4% | -26.6% (active) | 71.6% | 63.5% | 73.5% | 78.3 | 82.8% | 56.1 | 31.4 | 36.8% | 19.8% | 139% | 71.1% | 48.9% | -90.9% (active) | 1.42% (active) | 35.3% | 91.3
